The values that follow come from PubChem BioAssay (NCATS).

Structures are written as SMILES. Results filed as inconclusive are left out. Where a call stands in place of a potency, no number is given. The source made the active and inactive calls. Calls come from the whole dose curve; as a rule, active = well fitted curve in the direction sought with a large enough effect; inconclusive = small, poorly fitted or top-dose-only effect, or another doubt; inactive = no such curve, though single readings can be large; an effect the other way counts as inactive or inconclusive.

Experiment [1] can be described thus: qHTS to identify inhibitors of the type 1 interferon - major histocompatibility complex class I in skeletal muscle: primary screen against the NCATS Mechanism Interrogation Plate v5.0 (MIPE) Libary (AID 1347411). Note: nearly all actives have a fitted effect of over 65% in size. Note: potency is the fitted concentration of half-maximal effect. Particulars: iHSKM cells + IFN-b, HiBiT-tagged MHC-I luminescence, 24 h; series mostly up to 45.8 µM. The procedure, abridged: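 Cells were genome-edited human myoblasts carrying a HiBit tag on endogenous HLA-B. They were treated with IFN-beta (4.0 ng/ml) and titrated compounds (top 46 uM) for 24 hrs before lytic HiBiT detection.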
In general terms: qHTS replaces the single test concentration by a dilution series.

Experiment [2] is described as follows: qHTS for activators of dead-cell proteases activity screened against the NCATS CANVASS Library (AID 1347392).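 Note: luminescence from protease leaking out of membrane-damaged cells cleaving impermeant substrate; rising signal means more cytotoxicity.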 Particulars: HepG2 cytotoxicity, dead-cell protease luminescence, 5 h; series mostly up to 46.1 µM. The procedure, abridged:
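HepG2 cells, 2000/well, attached 18 h at 37C, then exposed to compounds (11-point qHTS) for 5 h. Dead-cell protease release read as luminescence from cell-impermeant AAF-aminoluciferin substrate after 15 min at room temperature.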

A short description of experiment [3]: qHTS for inhibitors of ER calcium dysfunction: SERCaMP assay screened against the NCATS CANVASS Library (AID 1347393).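 Note: lower secreted reporter signal means inhibitor of ER calcium depletion; nearly all actives have a fitted effect of over 40% in size.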 Particulars: SH-SY5Y GLuc-SERCaMP secretion, thapsigargin, luminescence; series mostly up to 76.6 µM. The procedure, abridged:
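SH-SY5Y GLuc-SERCaMP, 1000 cells/well, 4 h attach; cpd 16 h, 37C/5% CO2; thapsigargin (added as 6x 600 nM) 4 h; coelenterazine; luminescence. Reduced reporter release = ER Ca stabilization.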

A short description of experiment [4]: Vero-766 cells viability qHTS against the NCATS CANVASS Library: Counterscreen for Zika virus inhibition assay (AID 1347394). Note: nearly all actives have a fitted effect of over 60% in size. Particulars: Vero 766 viability, CellTiter-Glo luminescence, 72 h; series mostly up to 46.1 µM. An outline of the steps: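 Vero 766 cells (1000/well), without Zika virus, were exposed to compounds for 72 h at 37C. Viability was measured by CellTiter Glo luminescence. Media-only wells served as 100% inhibition.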

Experiment [5] can be described thus: qHTS for inhibitors of Wild type Zika virus screened against the NCATS CANVASS Library (AID 1347396).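 Note: ATP luminescence of surviving cells so rescue from viral cell killing.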 The note with it: Vero cells, Zika virus CPE, CellTiter-Glo, 72 h; series mostly up to 45.9 µM. The procedure, abridged: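 Using ATP-based luminescence (CellTiter Glo), this screen scores rescue of Vero 766 cells from wild-type Zika killing at 72 h post-infection. Compounds are tested in a concentration series.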

Experiment [6] can be described thus: Viability qHTS for inhibitors of the SERCaMP assay screened against the NCATS CANVASS Library (AID 1347400). Note: nearly all actives have a fitted effect of over 70% in size. The note with it: SH-SY5Y SERCaMP cells viability, CellTiter-Glo, 48 h; series mostly up to 92.2 µM. An outline of the steps:
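Cytotoxicity counter-screen: ATP content (CellTiter-Glo luminescence) of SH-SY5Y-GLuc SERCaMP MJH297 cells after 48 h at 37C with compounds in an 11-point qHTS series.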

A short description of experiment [7]: Redox Reaction Profiling qHTS: Assay Interference Panel against the NCATS CANVASS Library (AID 1347401). The note with it: resazurin-DTT redox cycling, fluorescence, 15 min; series mostly up to 57.1 µM. An excerpt:
Natural products and their derivatives continue to be wellsprings of nascent therapeutic potential. However, many laboratories have limited resources for biological evaluation, leaving their previously isolated or synthesized compounds largely or completely untested. To address this issue, the Canvass library of natural products was assembled (https://tripod.nih.gov/canvass), in collaboration with academic and industry researchers, for quantitative high-throughput screening (qHTS) across a diverse set of cell-based and biochemical assays. […] The library was formatted into 1536-well plates and evaluated in 50 qHTS (in an 11-pnt concentration series) bioassays with broad scope of disease-relevant mechanisms. The resulting data set from 50 different assays was then systematically analyzed to identify overall trends and specific natural products with interesting biological activities. […]
Redox Profiling assay protocol: 1. […] An initial fluorescence readout was obtained using the ViewLux plate reader (PerkinElmer) using a 525 nm excitation and a 598 nm emission filters. […] After incubation, the final fluorescence readout was obtained using the ViewLux plate reader (PerkinElmer) using a 525 nm excitation and a 598 nm emission filters.

Experiment [8] in a line: qHTS to identify inhibitors of the type 1 interferon - major histocompatibility complex class I in skeletal muscle: primary screen against the NCATS Pharmaceutical Collection (AID 1347407).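 Note: luminescence of HiBiT knocked into endogenous HLA-B as interferon-induced MHC class I level.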 Particulars: human skeletal muscle cells, IFN-b-induced MHC-I HiBiT luminescence, 24 h; series mostly up to 45.9 µM. The procedure, abridged:
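Immortalized human myoblasts (C25cl48) with HiBiT knocked into endogenous HLA-B*08:01 were stimulated with 4.0 ng/ml IFN-beta and treated with compounds ([…] top 46 uM) for 24 hrs at 37 C. HiBiT lytic luminescence read.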

Experiment [9] can be described thus: qHTS to identify inhibitors of the type 1 interferon - major histocompatibility complex class I in skeletal muscle: primary screen against the NCATS LOPAC collection (AID 1347405).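 Note: lytic HiBiT luminescence reporting HLA-B protein level.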 Particulars: iHSKM muscle cells, IFN-b-induced MHC-I HiBiT luminescence, 24 h; series mostly up to 45.9 µM. An excerpt:
Assay Submitter (PI): Travis B. Kinder Ph.D. & James Inglese Ph.D.
Assay Development and Screening Technology Laboratory (ADST)
National Center for Advancing Translational Sciences (NCATS), Rockville, MD
National Institute of Health (NIH), Bethesda, Maryland
Idiopathic inflammatory myopathies, collectively referred to as myositis, are a group of rare autoimmune diseases characterized by skeletal muscle inflammation, weakness, and usually accompanied by systemic pathologies of the skin, lungs, or vasculature. Current immunosuppressive therapies and glucocorticoids are often not curative and are accompanied by harsh side effects, especially in children with juvenile myositis. […] We conducted quantitative high throughput screening on 6,576 compounds (4,679 unique) through a series of cell-based assays to identify those that inhibit the IFN-stimulated expression of MHC class I in muscle precursor cells (myoblasts). […]
The primary screen utilized CRISPR/Cas9 genome-engineering of immortalized human myoblasts, C25cl48, where a pro-luminescent reporter HiBit was fused to the C-terminus of endogenous MHC class I allele HLA-B*08:01 (HLA-B HiBit myoblasts). […] After 24 hrs of treatment, cells were assayed by Nano-Glo HiBiT Lytic Detection System (Promega) and luminescence measured by a ViewLux 1430 Ultra HTS (Perkin Elmer). […]

Experiment [10] is described as follows: qHTS for inhibitors of adenylyl cyclases using a fission yeast platform: a pilot screen against the NCATS LOPAC library (AID 1347410). The note with it: S. pombe CHP2027, fbp1-GFP fluorescence, 18 h, yeast expressing mammalian AC9 and human GNAS; series mostly up to 57.5 µM. The procedure, abridged: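 S. pombe CHP2027 (AC9-GNAS-PDE4D2) carrying PKA-repressed fbp1-GFP, incubated 18 h at 30C in EMM with LOPAC compounds at up to 57 uM. GFP gain-of-signal read by laser scanning cytometry; DMSO negative control.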

Regarding `CC(C)N(C[C@H]1O[C@@H](n2cnc3c(N)ncnc32)[C@H](O)[C@@H]1O)C1CC(CCc2nc3ccc(C(C)(C)C)cc3[nH]2)C1` (some centres not stated), the Potency entry in [1] was “inactive”. On to `CC1=C2C(=O)O[C@@H](c3ccoc3)[C@]2(C)CCC1`, for which the molecule was called inactive in experiment [2], in experiment [3], in [4], in experiment [5], in experiment [6] and in [7].

In the case of `CO[C@@H]1COCC[C@@H]1N[C@@H]1CC[C@@](C(=O)N2CCc3ncc(C(F)(F)F)cc3C2)(C(C)C)C1`, the Potency entry in experiment [1] is “inactive”. For the molecule `NS(=O)(=O)NCCNc1nonc1C(=Nc1ccc(F)c(Br)c1)NO`, in experiment [1], the Potency result was “inactive”. On the same count and under the same terms, in the case of `CCOc1cc2ncc(C#N)c(Nc3ccc(OCc4ccccn4)c(Cl)c3)c2cc1NC(=O)/C=C/CN(C)C` it was 4.66 µM (active); in that of `COc1ccc2cc(OCC3(C(=O)O)CN(C(=O)c4ccc(F)cc4)C3)ccc2c1`, “inactive”; in that of `CCOC(=O)c1ccnc(CNCC(=O)N(CC)CCN(C)C)c1`, “inactive”. Still for that read-out and setting: to `CN(NC(=O)CC(=O)NN(C)C(=S)c1ccccc1)C(=S)c1ccccc1` belongs “inactive”; to `O=C(NCC(=O)N1CC[C@H](NC2CCC(O)(c3ccc(-c4ncccn4)cn3)CC2)C1)c1cccc(C(F)(F)F)c1` (some centres not stated), “inactive”. `CC(=O)OC(C)OC(=O)C(C)c1ccc(-c2ccccc2)c(F)c1` (configuration not stated): the molecule was called inactive in [8]. For the molecule `C/C=C/C=C/C(CC(=O)O)Nc1ccc(C=O)cc1` (configuration not stated), the result in [2], in [3], in [4], in experiment [5], in experiment [6] and in [7] was inactive. Consider `CNc1nc(Nc2cnn([C@H]3CCN(C4COC4)C[C@@H]3F)c2Cl)ncc1C(F)(F)F`, for which the Potency result in experiment [1] is “inactive”.

For the molecule `CN1Cc2c(N)cccc2C(c2ccccc2)C1` (configuration not stated), the call in [9], in experiment [8] and in [10] was inactive. As to `Nc1ccn([C@@H]2C(F)=C(CO)[C@@H](O)[C@H]2O)c(=O)n1`, the Potency result in experiment [1] was “inactive”. The same measure, in the same setting: to `O=C(c1ccc(NS(=O)(=O)c2cccc3cccnc23)cc1)N1CCN(CC2CC2)CC1` belongs “inactive”.
